# From PubChem BioAssay
# The source made the active and inactive calls.
# Legend:
# [1] = binders of probe aFSTL3 on microarray, primary screen, stem cell growth factor project, biochemical, small-molecule microarray, fluorescence 635/667 (AID 1064); conditions: higher = more signal;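 note: measures binding of the biotinylated anti-FSTL3 antibody to printed compounds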
# [2] = binders from COS7 lysate, DM2A8 probe, primary screen, torsin A project, cell lysate, small-molecule microarray, fluorescence 635/667 (AID 1065); conditions: higher = more signal, COS7 lysate expressing mutant human TOR1A
# [3] = binders of probe aFGF2 on microarray, primary screen, stem cell growth factor project, biochemical, small-molecule microarray, fluorescence 635/667 (AID 1067); conditions: higher = more signal;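 note: measures binding of biotinylated aFGF2 protein to printed compounds on slides; z-score merges feature fluorescence and signal-to-noise across triplicate slides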
# [4] = binders of probe aFGF10 on microarray, primary screen, stem cell growth factor project, biochemical, small-molecule microarray, fluorescence 635/667 (AID 1071); conditions: higher = more signal;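 note: score merges 667 nm spot intensity and signal to noise from triplicate slides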
# [5] = target: Neurogenic locus notch homolog protein 2 (Homo sapiens) (UniProt Q04721); assay: Notch2 binders on small-molecule microarrays, primary screen, biochemical, small-molecule microarray, 635 nm fluorescence, stem cell growth factors (AID 1073); conditions: Notch2 binding, higher = more signal
# [6] = target: Pro-neuregulin-1, membrane-bound isoform (Homo sapiens) (UniProt Q02297); assay: NRG1 binders on small-molecule microarrays, primary screen, psychiatric disease protein project, biochemical, small-molecule microarray, fluorescence 635/667 (AID 1075); conditions: NRG1 binding, 635 nm fluorescence, higher = more signal;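 note: score combines 667 nm spot fluorescence with signal to noise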
# Chain of Pro-neuregulin-1, membrane-bound isoform (Homo sapiens) (Q02297 whole entry, looked up, the tested form may be a part, canonical isoform): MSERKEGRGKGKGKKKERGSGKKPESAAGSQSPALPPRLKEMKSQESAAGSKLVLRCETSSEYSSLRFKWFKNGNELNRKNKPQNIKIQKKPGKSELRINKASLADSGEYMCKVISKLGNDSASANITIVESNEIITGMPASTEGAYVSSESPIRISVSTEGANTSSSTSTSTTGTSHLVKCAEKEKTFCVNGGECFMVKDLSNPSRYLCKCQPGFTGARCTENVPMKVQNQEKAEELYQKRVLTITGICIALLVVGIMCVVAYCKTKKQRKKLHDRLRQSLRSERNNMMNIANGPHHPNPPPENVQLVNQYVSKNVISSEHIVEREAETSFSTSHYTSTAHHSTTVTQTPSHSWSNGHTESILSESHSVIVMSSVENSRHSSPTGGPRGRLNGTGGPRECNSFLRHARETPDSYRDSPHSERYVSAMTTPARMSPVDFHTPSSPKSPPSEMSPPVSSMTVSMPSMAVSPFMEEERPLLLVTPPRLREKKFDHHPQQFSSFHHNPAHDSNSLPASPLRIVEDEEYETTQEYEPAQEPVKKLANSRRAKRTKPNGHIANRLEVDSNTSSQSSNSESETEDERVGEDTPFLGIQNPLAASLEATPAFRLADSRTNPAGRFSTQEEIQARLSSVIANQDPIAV
# [7] = tested on: Neuregulin-1 EGF-like domain; assay: binders of neuregulin-1 EGF-like domain, primary screen, biochemical, small-molecule microarray, 635 nm fluorescence (AID 1081); conditions: small-molecule microarray binding, higher = more signal;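 note: binding of the protein to compounds printed on small-molecule microarray slides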
# [8] = FRG1 promoter luciferase signal modulators, primary screen, FRG1 inhibition for FSHD, cell-based, C2C12 myotubes, firefly/Renilla luciferase, luminescence (AID 1084); conditions: higher = more signal, called active from +8 up or from −8 down
# [9] = binders of probe aFST on microarray, primary screen, stem cell growth factor project, biochemical, small-molecule microarray, fluorescence 635/667 (AID 1086); conditions: higher = more signal;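 note: score merges 667 nm fluorescence with signal-to-noise of each printed compound spot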
# [10] = binders of probe aHhip on microarray, primary screen, stem cell growth factor project, biochemical, small-molecule microarray, fluorescence 635/667 (AID 1087); conditions: higher = more signal;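 note: score merges spot fluorescence at 667nm with spot signal to noise ratio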
# [11] = tested on: PRMT1 (protein arginine N-methyltransferase 1); assay: PRMT1 binders on small-molecule microarrays, primary screen, biochemical, small-molecule microarray, 635 nm fluorescence (AID 1088); conditions: small-molecule microarray binding, higher = more signal;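 note: binding of Prmt1 protein to compounds spotted on small-molecule microarray slides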
# [12] = yeast growth modulation, basal conditions, primary screen, YJM789 clinical isolate, OD600, 24 h (AID 1089);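 note: growth of clinical yeast isolate S. cerevisiae YJM 789 seeded 1000 cells per well; test concentration not given here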; conditions: S. cerevisiae YJM789 growth, higher = more signal, called active from +8 up or from −8 down
# [13] = fission yeast growth modulation, primary screen, strain 972, OD600, 24 h, no modulator (AID 1090);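 note: basal condition with compound alone and no growth modifier present; test concentration not given here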; conditions: S. pombe 972 growth, higher = more signal, called active from +8 up or from −8 down
# [14] = S. cerevisiae growth modulation with rapamycin, primary screen, strain BY4716, OD600, 96 h (AID 1091); conditions: higher = more signal, called active from +8 up or from −8 down; note: test concentration not given here
# [15] = target: Torsin-1A-interacting protein 2 (Homo sapiens) (UniProt Q8NFQ8); assay: LULL1 binders on small-molecule microarray, primary screen, cell lysate, human LULL1 lysate, 635/667 nm fluorescence (AID 1092); conditions: hLULL1 lysate binding, 635 nm fluorescence, higher = more signal;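 note: probe is lysate of COS7 cells overexpressing human LULL1; score merges per-feature 667 nm fluorescence with signal-to-noise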
# Chain of Torsin-1A-interacting protein 2 (Homo sapiens) (Q8NFQ8 whole entry, looked up): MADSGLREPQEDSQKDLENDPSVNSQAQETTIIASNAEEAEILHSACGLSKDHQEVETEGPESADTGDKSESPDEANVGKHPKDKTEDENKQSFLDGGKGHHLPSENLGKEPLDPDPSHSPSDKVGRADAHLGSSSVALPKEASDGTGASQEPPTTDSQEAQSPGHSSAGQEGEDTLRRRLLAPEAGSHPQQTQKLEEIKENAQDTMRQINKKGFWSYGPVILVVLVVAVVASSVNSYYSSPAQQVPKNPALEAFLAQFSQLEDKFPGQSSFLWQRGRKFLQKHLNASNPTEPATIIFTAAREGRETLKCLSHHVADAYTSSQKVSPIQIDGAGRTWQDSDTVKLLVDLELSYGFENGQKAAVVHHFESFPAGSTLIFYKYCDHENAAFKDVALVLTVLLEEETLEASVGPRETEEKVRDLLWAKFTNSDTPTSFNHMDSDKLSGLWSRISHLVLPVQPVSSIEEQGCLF
# [16] = E. coli growth modulation, two-sided OD650, primary screen, E. coli filamentation project, strain DRC41, 24 h (AID 1093); conditions: OD650, 24 h, higher = more signal, called active from +8 up or from −8 down;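 note: MC1000 strain lacking acrAB efflux and sulA so SOS filamentation is blocked; test concentration not given here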
# [17] = small-molecule microarray binders of probe aLefty2, primary screen, biochemical, biotinylated probe, 635/667 nm fluorescence (AID 1094); conditions: higher = more signal;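 note: score merges spot fluorescence near 667 nm with spot signal-to-noise ratio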
# [18] = tested on: Noggin (protein binding on small-molecule microarray); assay: Noggin binders on small-molecule microarray, primary screen, biochemical, 635/667 nm fluorescence (AID 1095); conditions: 635 nm fluorescence, higher = more signal;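 note: score merges 667 nm feature fluorescence with signal to noise over triplicate slides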
# [19] = target: Neurogenic locus notch homolog protein 3 (Homo sapiens) (UniProt Q9UM47); assay: NOTCH3 binders on small-molecule microarray, primary screen, biochemical, 635/667 nm fluorescence (AID 1096); conditions: NOTCH3 binding, 635 nm fluorescence, higher = more signal
# Chain of Neurogenic locus notch homolog protein 3 (Homo sapiens) (Q9UM47 whole entry, looked up): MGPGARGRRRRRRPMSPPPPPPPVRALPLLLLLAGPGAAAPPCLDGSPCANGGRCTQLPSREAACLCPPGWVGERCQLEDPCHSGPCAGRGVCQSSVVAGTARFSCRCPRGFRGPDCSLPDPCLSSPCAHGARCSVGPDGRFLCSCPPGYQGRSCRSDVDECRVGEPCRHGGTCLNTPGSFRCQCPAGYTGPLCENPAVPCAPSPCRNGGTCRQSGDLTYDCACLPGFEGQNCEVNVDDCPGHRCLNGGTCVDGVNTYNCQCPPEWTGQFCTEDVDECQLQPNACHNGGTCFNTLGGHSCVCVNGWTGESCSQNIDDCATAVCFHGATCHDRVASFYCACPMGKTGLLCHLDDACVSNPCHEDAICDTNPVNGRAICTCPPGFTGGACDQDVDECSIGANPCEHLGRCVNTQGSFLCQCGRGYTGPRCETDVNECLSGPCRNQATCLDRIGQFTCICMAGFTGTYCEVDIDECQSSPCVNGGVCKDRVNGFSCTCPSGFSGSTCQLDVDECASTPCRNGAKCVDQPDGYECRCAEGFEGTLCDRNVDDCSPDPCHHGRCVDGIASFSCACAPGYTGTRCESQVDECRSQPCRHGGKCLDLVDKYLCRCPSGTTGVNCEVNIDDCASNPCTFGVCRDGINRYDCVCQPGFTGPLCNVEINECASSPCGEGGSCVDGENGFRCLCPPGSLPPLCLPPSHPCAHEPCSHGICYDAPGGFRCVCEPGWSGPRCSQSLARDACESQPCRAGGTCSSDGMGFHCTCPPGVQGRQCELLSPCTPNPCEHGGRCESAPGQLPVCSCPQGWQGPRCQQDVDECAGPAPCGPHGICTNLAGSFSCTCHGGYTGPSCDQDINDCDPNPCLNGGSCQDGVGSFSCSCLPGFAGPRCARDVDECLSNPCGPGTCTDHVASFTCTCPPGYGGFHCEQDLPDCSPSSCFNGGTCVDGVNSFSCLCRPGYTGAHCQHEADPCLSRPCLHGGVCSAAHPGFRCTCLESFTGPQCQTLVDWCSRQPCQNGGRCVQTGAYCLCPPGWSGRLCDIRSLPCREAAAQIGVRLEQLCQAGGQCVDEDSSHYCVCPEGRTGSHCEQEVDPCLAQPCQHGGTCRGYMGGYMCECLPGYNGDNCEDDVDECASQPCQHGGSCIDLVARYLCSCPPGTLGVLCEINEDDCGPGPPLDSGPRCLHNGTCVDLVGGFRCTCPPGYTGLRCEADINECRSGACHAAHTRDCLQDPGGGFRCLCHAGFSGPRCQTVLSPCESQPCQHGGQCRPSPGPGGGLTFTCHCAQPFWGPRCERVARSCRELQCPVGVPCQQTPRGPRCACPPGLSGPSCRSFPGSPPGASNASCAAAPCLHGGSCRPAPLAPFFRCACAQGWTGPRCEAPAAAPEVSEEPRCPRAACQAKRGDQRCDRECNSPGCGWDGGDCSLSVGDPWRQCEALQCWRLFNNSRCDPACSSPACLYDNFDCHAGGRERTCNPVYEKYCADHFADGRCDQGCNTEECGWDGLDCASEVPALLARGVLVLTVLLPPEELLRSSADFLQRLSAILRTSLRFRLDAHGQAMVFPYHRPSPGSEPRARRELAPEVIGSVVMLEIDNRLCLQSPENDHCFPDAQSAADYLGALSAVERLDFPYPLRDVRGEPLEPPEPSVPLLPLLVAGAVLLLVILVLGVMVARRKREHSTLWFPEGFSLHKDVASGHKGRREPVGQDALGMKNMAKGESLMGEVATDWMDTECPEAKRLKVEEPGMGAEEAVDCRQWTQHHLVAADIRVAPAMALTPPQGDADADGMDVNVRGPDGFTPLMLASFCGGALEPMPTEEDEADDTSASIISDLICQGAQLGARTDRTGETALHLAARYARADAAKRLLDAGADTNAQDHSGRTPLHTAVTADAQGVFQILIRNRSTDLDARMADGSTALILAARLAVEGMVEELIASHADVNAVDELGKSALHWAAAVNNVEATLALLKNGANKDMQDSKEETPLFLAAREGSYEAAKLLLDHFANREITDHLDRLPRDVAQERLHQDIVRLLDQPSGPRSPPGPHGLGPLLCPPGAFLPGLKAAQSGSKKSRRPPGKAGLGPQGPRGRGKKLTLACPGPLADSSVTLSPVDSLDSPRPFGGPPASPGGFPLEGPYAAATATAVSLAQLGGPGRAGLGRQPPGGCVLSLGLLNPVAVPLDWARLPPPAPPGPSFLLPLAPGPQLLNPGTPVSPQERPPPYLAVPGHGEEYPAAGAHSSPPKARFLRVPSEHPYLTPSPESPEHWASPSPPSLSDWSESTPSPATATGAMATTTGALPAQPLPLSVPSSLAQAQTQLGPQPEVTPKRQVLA
# [20] = small-molecule microarray binders of probe aEGFR, primary screen, biochemical, biotinylated probe, 635/667 nm fluorescence (AID 1097); conditions: higher = more signal;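 note: probe is a biotinylated anti-EGFR antibody binding compounds printed on slides; score combines fluorescence near 667 nm and signal to noise of each spot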
Structure (SMILES),composite z-score [1],composite z-score [2],composite z-score [3],composite z-score [4],composite z-score [5],composite z-score [6],composite z-score [7],z-score [8],composite z-score [9],composite z-score [10],composite z-score [11],z-score [12],z-score [13],z-score [14],composite z-score [15],z-score [16],composite z-score [17],composite z-score [18],composite z-score [19],composite z-score [20]
C=C(CCCC)/C(=C/C[C@@H](OC(=O)c1ccncc1)c1ccc(OCCO)cc1)c1cnc2ccccc2c1,0.201,0.379,0.0166,1.19,1.48,0.227,0.841,-0.723 (inactive),0.265,-0.176,1.52,0.594 (inactive),-1.59 (inactive),0.524 (inactive),0.447,1.48 (inactive),-0.0523,1.72,1.06,-0.0243
CC(C)N1CC=CC23O[C@@H]4/C=C\CCCOC(=O)C4[C@H]2C(=O)N(CCCO)[C@@H]3C1=O (stereo not given in full),0.495,2.3,-0.01,0.215,-0.615,0.0034,1.14,1 (inactive),-0.623,-0.374,-0.78,0.759 (inactive),-0.76 (inactive),0.752 (inactive),2.15,1.77 (inactive),-0.221,-1.17,0.0751,-0.285
COC(=O)C(CC#Cc1ccc2c(c1)[C@]1(C(=O)N2)[C@H](C(=O)O)[C@H]2C(=O)O[C@H](c3ccccc3)[C@H](c3ccccc3)N2[C@@H]1c1ccc(OCCO)cc1)C(=O)OC,-0.0148,1.74,-0.0144,0.767,1.17,2.11,1.31,-1.19 (inactive),0.6,-0.0994,1.55,0.299 (inactive),-1.91 (inactive),-1.38 (inactive),3.03,3.49 (inactive),-0.0816,0.245,0.983,-0.0728
C[C@@H](OCc1ccccc1)C1NC(=O)[C@@]23C(=O)N[C@@H](Cc4ccccc4)C2[C@H](C)[C@@]2(C)O[C@H]2C3/C=C/C/C=C\CNC(=O)[C@@H]2CCCN2C1=O (stereo not given in full),-0.0401,-0.332,-0.146,-0.595,-0.571,-0.52,0.633,1.91 (inactive),-0.111,-0.343,-0.449,-0.399 (inactive),-0.985 (inactive),-0.266 (inactive),-0.139,2.34 (inactive),-0.0901,-0.315,-0.665,-0.209
C[N+](C)(C)CCCCNC(=O)[C@@H]1C[C@@H]2C(=O)NCC(=O)N2[C@@H]1c1cccc(OCCO)c1,-0.501,2.04,-0.085,1.05,-0.544,1.22,1.34,-0.53 (inactive),0.432,0.167,1.39,2.16 (inactive),-0.823 (inactive),-1.89 (inactive),2.47,1.73 (inactive),-0.0607,1.88,1.14,0.0526
CC(C)(C)OC(=O)CC[C@@]1(C(=O)NCc2ccccc2)N=C(c2ccc(OCCCO)cc2)O[C@@H]1c1ccccc1CN=[N+]=[N-],0.492,1.41,0.015,1.18,1.49,1.16,1.15,0.59 (inactive),1.19,-0.148,1.53,-0.0222 (inactive),-0.0704 (inactive),-0.13 (inactive),2.3,2.64 (inactive),0.387,0.958,1.14,0.236
COC(=O)c1c2oc(c1C(=O)OC)C(=O)N[C@@H](C(C)C)Cn1nncc1C1(CCCCC1)NC(=O)N[C@H](CO)CC2,-0.07,0.178,-0.129,0.147,-0.294,0.969,0.625,-0.993 (inactive),-0.103,0.0373,-0.143,0.0957 (inactive),-0.99 (inactive),-0.787 (inactive),2.02,2.28 (inactive),-0.208,-0.494,-0.373,-0.144
CC(C)[Si](C#C[Si](C(C)C)(C(C)C)C(C)C)(O[C@H](C)c1cn([C@H](C)c2ccccc2)nn1)C(C)C,-0.248,0.15,-0.0402,0.357,0.814,0.3,0.528,-1.64 (inactive),0.25,-0.132,1.18,-1.22 (inactive),-2.35 (inactive),-1.4 (inactive),1.11,0.723 (inactive),0.0137,0.5,0.987,-0.0525
Cc1ccc(S[C@]2(C(=O)NCCN3CCOCC3)CC(=O)N(Cc3cc(C(F)(F)F)cc(C(F)(F)F)c3)[C@@H]2c2ccc(CO)cc2)cc1,0.62,-0.439,-0.15,-1.35,-1.26,1.04,-0.382,-1.67 (inactive),-0.341,-0.0632,1.24,-1.03 (inactive),-3.43 (inactive),-2.07 (inactive),1.47,0.611 (inactive),-0.136,-0.984,-0.54,-0.252
C=C(/C(=C/C[C@H](OC(C)=O)c1cccc(OCCO)c1)c1cc(C(=O)OC)ccc1OC)C(C)C,0.037,0.0106,-0.128,0.437,-1.02,1.04,0.274,-0.698 (inactive),-0.24,0.0623,0.359,0.0359 (inactive),-1.37 (inactive),-0.954 (inactive),0.41,1.73 (inactive),-0.189,-0.0168,-0.609,-0.191
C=C(C(=O)CC[C@@H](OC(C)=O)c1ccccc1OCCO)C(C)C,-0.354,-0.363,-0.133,0.664,-0.553,-0.267,-0.29,-2.13 (inactive),-0.575,-0.0994,0.526,-6.28 (inactive),-20.5 (active),-2.44 (inactive),-0.0719,1.27 (inactive),-0.2,-0.0776,0.232,-0.249
CO[C@H]1O[C@H](CO)[C@@H](OC(=O)Nc2ccccc2)[C@H](OC(=O)Nc2ccccc2-c2ccccc2)[C@H]1OC(=O)Nc1ccccc1-c1ccccc1,0.183,1.85,-0.0449,0.567,0.555,1.31,1.3,-0.114 (inactive),0.714,-0.0296,1.54,-2.03 (inactive),-0.674 (inactive),1.22 (inactive),2.91,1.39 (inactive),-0.0699,0.764,0.965,-0.0978
COC(=O)C1=CC(c2ccc(CO)cc2)=CC(c2cccs2)N(C)C=C1C(=O)OC (stereo not given),1.13,0.2,-0.0625,-0.0568,-0.109,1.96,1.29,1.36 (inactive),0.308,-0.226,0.853,-0.543 (inactive),-5.22 (inactive),-0.424 (inactive),2.88,0.637 (inactive),0.0094,-0.853,0.302,-0.135
C=C(C(=O)CC[C@H](OC(C)=O)c1ccc(CO)o1)C(C)C,-0.466,0.615,-0.189,0.122,-1.28,-0.116,0.388,-0.629 (inactive),-0.393,0.0596,0.966,1.01 (inactive),-0.344 (inactive),-0.454 (inactive),0.468,1.44 (inactive),-0.127,0.512,-0.654,-0.181
O=C1N(CCS(=O)(=O)c2ccccc2)Cc2ccccc2[C@@H]2OC(c3ccc(OCCCO)cc3)=N[C@]12Cc1ccccc1,1.02,0.397,0.196,0.849,1.5,1.84,1.39,-2.88 (inactive),0.843,-0.338,1.53,2.44 (inactive),1.46 (inactive),9.7 (active),3.4,0.552 (inactive),0.657,1.1,1.01,0.442
CC(C)C[C@@H]1NC(=O)[C@@]23C(=O)N[C@@H](Cc4ccccc4)C2[C@H](C)[C@@]2(C)O[C@H]2C3/C=C/CC/C=C/CNC(=O)[C@@H](C)NC1=O (stereo not given in full),-0.574,0.408,-0.178,0.408,0.578,-0.418,0.635,-1.05 (inactive),0.17,0.21,0.118,0.395 (inactive),-0.619 (inactive),-0.697 (inactive),-0.664,2.82 (inactive),-0.19,1.28,0.71,-0.162
CCCCCN1CC=CC23O[C@@H]4/C=C\CCC(C)OC(=O)C4[C@H]2C(=O)N(CCCO)[C@@H]3C1=O (stereo not given in full),0.499,2.09,-0.128,-1.37,-1.28,1.57,1.15,0.356 (inactive),-0.61,-0.261,-0.418,-1.3 (inactive),-1.58 (inactive),-0.544 (inactive),0.818,1.77 (inactive),-0.441,-1.44,-1.17,-0.262
C/C=C/[C@@H](CCn1cc(CCO[Si](C(C)C)(C(C)C)C(C)C)nn1)[Si](C)(C)c1ccc(OC)cc1,0.502,-0.416,-0.271,-2.29,-2.88,-0.774,-0.48,-1.33 (inactive),-0.986,-0.413,-0.551,-3.08 (inactive),-2.88 (inactive),-1.94 (inactive),-0.356,-0.715 (inactive),-0.275,-1.15,-3.03,-0.406
CC(CO)N1C(=O)[C@@H]2C3C(=O)OCCC/C=C\[C@H]3OC23C=CCN(Cc2ccccc2)C(=O)[C@@H]13 (stereo not given in full),0.418,-0.338,-0.143,-0.486,-0.847,-0.512,0.18,0.227 (inactive),-0.0745,-0.0239,0.432,-0.537 (inactive),-2.16 (inactive),-0.875 (inactive),-0.0166,2.31 (inactive),-0.16,-0.545,-0.505,-0.186
